Data reported in PubChem BioAssay AID1259318 (Sanford-Burnham Center for Chemical Genomics, 2017).
The campaign covered roughly 370,000 compounds. About 3,000 (0.81%) were called active.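 The calls were made as follows: active = activity above about 14% (limit read from the data; passing the limit was not always enough); inactive = the rest.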 The sample as a whole holds a higher share of actives than the screen did.

target: Nuclear receptor subfamily 1 group D member 1 (Homo sapiens) (UniProt P20393); assay: modulators of Rev-erb alpha DNA binding, primary screen, biochemical, FITC-DNA, fluorescence polarization, uHTS (AID 1259318); settings: Rev-erbα–FITC-DNA binding, 90 min, at 10 µM, active compounds read high;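 also: 0% = DMSO wells with 35 nM protein and 100% = DMSO wells with 750 nM protein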
Sequence (P20393 whole entry, looked up): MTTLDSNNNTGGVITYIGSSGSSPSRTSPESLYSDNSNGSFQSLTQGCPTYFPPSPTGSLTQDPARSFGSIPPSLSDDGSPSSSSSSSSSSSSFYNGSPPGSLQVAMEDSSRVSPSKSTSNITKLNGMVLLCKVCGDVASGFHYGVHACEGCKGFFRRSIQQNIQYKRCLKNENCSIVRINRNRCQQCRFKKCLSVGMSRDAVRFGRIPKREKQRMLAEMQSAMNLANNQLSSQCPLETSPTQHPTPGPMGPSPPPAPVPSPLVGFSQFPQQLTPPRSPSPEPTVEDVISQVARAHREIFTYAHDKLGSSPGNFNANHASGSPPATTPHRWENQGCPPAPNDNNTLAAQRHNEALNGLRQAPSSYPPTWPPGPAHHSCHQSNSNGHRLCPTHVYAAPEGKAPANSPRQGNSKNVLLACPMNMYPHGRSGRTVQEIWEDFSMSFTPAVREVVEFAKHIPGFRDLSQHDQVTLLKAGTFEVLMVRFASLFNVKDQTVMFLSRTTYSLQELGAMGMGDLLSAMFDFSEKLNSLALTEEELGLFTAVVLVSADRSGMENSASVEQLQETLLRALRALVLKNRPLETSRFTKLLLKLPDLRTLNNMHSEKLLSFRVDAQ

activity, inactive:
COc1cc(C(=O)N2CCOCC2)cc(OC)c1OC -1.7%
CC1OC(O[C@H]2/C=C/C=C/C=C/C=C/C=C/C=C/C=C/[C@H](C)[C@@H](O)[C@@H](C)[C@H](C)OC(=O)CC(O)CC(O)CCC(O)C(O)CC(O)CC3(O)C[C@H](O)C(C(=O)O)C(C2)O3)C(O)[C@H](N)C1O (some centres undefined) 1.39%
O=C(Nc1cccc(-n2cnnn2)c1)c1cccnc1 1.66%
CSc1ccc(Cl)c(C(=O)OCC(=O)N2CC(C)OC(C)C2)c1 (centres undefined) -1.82%
COc1ccccc1OCCNCC(O)COc1cccc2[nH]c3ccccc3c12 (centres undefined) 0.09%
CC(C)N(C(=O)Cn1c(SCC(=O)N2CCN(c3ccccc3)CC2)nc2ccccc21)C(C)C 1.23%
CC/C(=C(/c1ccccc1)c1ccc(OCC[N+](C)(C)C)cc1)c1ccccc1 -1.77%
Cc1c(Br)cc(C(=O)N2CCCCCC2)c(C)c1C -0.12%
O=C(Nc1cc(Cl)cc(Cl)c1)OCCN1CCCC12CCC(c1ccccc1)CC2 (centres undefined) -2.58%
COCCCNc1nc2ccccc2nc1NS(=O)(=O)c1ccc(F)cc1 -2.18%
COC(=O)Cn1c2ccc(C)cc2c2nc(C)sc21 5.92%
C=CCn1c(CCNC(=O)c2cccs2)n[nH]c1=S -1.01%
NC(=O)c1ncn([C@@H]2O[C@H](C(=O)O)[C@@H](O)[C@H]2O)n1 -0.1%
Cc1[nH]c2ccccc2c1CC(=O)Nc1ccc(Nc2cccnc2)c(-c2cccc(Cl)c2)c1 3.32%
COC(=O)c1ccccc1N=Nc1c(C)[nH][nH]c1=O 3.84%
Cc1ccc(N=C2NC(=O)c3cccc([N+](=O)[O-])c32)cc1 -0.93%
CC1=C(/C=C/C(C)=C/C=C/C(C)=C/C=C/C=C(C)/C=C/C=C(C)/C=C/C2=C(C)CCCC2(C)C)C(C)(C)CCC1 -1.26%
CCCC1CCC2(CCCN2CCOC(=O)NCc2ccccc2)CC1 (centres undefined) 4.94%
c1ccc(-c2ccnc3nc(-n4cccc4)nn23)cc1 -4.06%
Cc1c[nH]c2cccc(-c3ccc(Cl)cc3)c12 4.69%
CCN(CCCNC(=O)c1ccc2c(c1)NC(=O)CN2C)c1cccc(C)c1 -3.82%
CN(CCc1ccccn1)S(=O)(=O)c1ccc2c3c(cccc13)C(=O)N2 1.1%
COCCN1CCn2c(nc3cc(NS(C)(=O)=O)ccc32)C1 -3.86%
CCN(CC)c1ccc(NC(=O)CN2CCN(c3ccccn3)CC2)cc1 -0.51%
CC1CCCC(C)N1C(=O)COC(=O)COc1ccccc1C#N (centres undefined) 8.28%
COC(=O)[C@]1(C)N[C@H](c2ccc(-c3ccc(Cl)c(Cl)c3)cc2)[C@@H]2C(=O)N(C)C(=O)[C@@H]21 2.33%
Cc1ccc(CNCc2ccc3c(c2)OCO3)c(C)c1 -1.18%
CCCc1nnc(NC(=O)CCC(=O)N2CCN(S(=O)(=O)c3ccc(OC)cc3)CC2)s1 -2.83%
COC(=O)C(C)Sc1ccc2nnc(-c3cccc(F)c3)n2n1 (centres undefined) 1.26%
COC(=O)Nc1nc2ccc(C(=O)C3CC3)cc2[nH]1 -10.6%
N#Cc1cccc(NC(=O)COC(=O)c2ccccc2C(=O)c2ccc(Cl)c([N+](=O)[O-])c2)c1 3.08%
O=C(c1cccs1)N1CCCC(c2nc(-c3ccc(F)cc3)no2)C1 (centres undefined) 1.09%
CN(CC(=O)NCCc1ccc(F)cc1)CC(=O)Nc1ccc(F)c(F)c1F -0.12%
CC(C)CC(=O)N1CCN(Cc2ccccc2Br)CC1 1.77%
COC(=O)[C@]1(C)N[C@H](CN(C)C(=O)c2ccc(C(C)(C)C)cc2)[C@@H]2C(=O)N(C)C(=O)[C@@H]21 -0.45%
CCCCN1CCN(C(=O)c2ccc3c(c2)NC(=O)C(C)(C)O3)CC1 -3.01%
Cc1ccc(S(=O)(=O)c2c[nH]c3ccc(C)cc3c2=O)cc1 4.77%
Cn1c(=O)c2c(-c3cccc(Br)c3)c(C#N)c(N)nc2n(C)c1=O -4.07%
COc1ccc(O)c(C(=O)c2cnc3c(c2)c(-c2ccc(F)cc2)c(C#N)c(=O)n3C)c1 -4.88%
Cc1cc(NC(=O)CSC2=NS(=O)(=O)c3cc(Cl)ccc3N2)no1 -5.75%
CN(C(N)=NC(=O)/C=C/c1ccccc1)C(C#Cc1ccccc1)Cc1ccccc1 (centres undefined) -4.88%
Cc1cc(C#N)c(SCC(N)=O)nc1-c1ccc(F)cc1 -0.55%
c1cncc(CNc2ccnc(-c3ccc4c(c3)OCO4)n2)c1 3.58%
O=C(CSc1ccc(-c2ccc(F)cc2)nn1)Nc1ccc2c(c1)OCCO2 -5.86%
CCOC(=O)C1=CN(Cc2ccc(Br)cc2)S(=O)(=O)N(C)C1C (centres undefined) -0.38%
COC(=O)c1cc(S(=O)(=O)N2CCN(c3cc(C)ccc3C)CC2)c[nH]1 11.2%
CC1CCCC(NC(=O)CSc2nccn2C)C1C (centres undefined) -3.46%
O=C(NC1CC1)C(Cc1ccccc1)NS(=O)(=O)c1ccccc1F (centres undefined) 3.33%
O=C1NS(=O)(=O)c2ccccc21 4.73%
O=C(NCCCN1CCCCCC1)c1ccc(N2CCCC2=O)cc1 -2.08%
O=C(CSc1nnc(-c2cccc(Cl)c2)n1Cc1ccco1)Nc1ccc(OCc2ccccc2)cc1 4.77%
CCOc1ccccc1N1CCN(C(=S)Nc2ccc(S(N)(=O)=O)cc2)CC1 -6.97%
CC1CN(C(=O)c2ccc3c(c2)OCO3)OC(c2ccccc2)O1 (centres undefined) 8.07%
COc1ccc(-n2c(SCC(=O)Nc3ccccc3-c3ccccc3)nnc2-c2cccnc2)cc1 -5.08%
COc1cccc(N2CCN(CC(=O)Nc3ccnn3C3CCCC3)CC2)c1 5.07%
CC(C)NC(=O)CCCn1c(=S)[nH]c2cc3c(cc2c1=O)OCO3 -1.56%
O=C(COC(=O)Cn1cnc2ccccc21)Nc1cccc2c1C(=O)c1ccccc1C2=O -19.3%
CCSC1=NCCN1S(=O)(=O)c1ccc(F)cc1 8.78%
Cn1cnc([N+](=O)[O-])c1Sc1n[nH]c(N)n1 -0.66%
CCCn1c(SCC(=O)c2ccc3c(c2)OCCO3)nnc1C(C)C -3.34%
COc1ccc(-n2nc3c(c2NC(=O)c2ccc(N4C(=O)CCC4=O)cc2)CSC3)cc1 1.69%
CCn1c(SCC(=O)N(C)C2CCS(=O)(=O)C2)nnc1-c1cccs1 (centres undefined) 1.18%
CCC(C)NC(=O)c1cc(Cl)ccc1OC (centres undefined) -0.16%
CCN(CC)C(=O)CSc1nnc(-c2cnccn2)n1-c1ccc(C)cc1 5.46%
COc1ccc(NC(=O)c2sc(=O)n(Cc3ccc(S(=O)(=O)N(C)C)cc3)c2C)cc1 4.54%
CC(=O)c1cc2c(cc1NC(=O)Cn1nc(-c3ccc(F)cc3)ccc1=O)OCO2 1.35%
CC(=O)NCc1ccc(S(=O)(=O)NC2CCN(Cc3ccccc3)CC2)cc1 -1.17%
CCOC(=O)c1ccc(NC(=O)CCn2c(=O)oc3ccccc32)cc1 -4.86%
O=[N+]([O-])/C=C1\CCCCCN1 -3.45%

activity, active:
COc1cc(OC)cc(-c2c(C#Cc3ccsc3)c3cc(-c4ccc(SC)cc4)ccc3n2C)c1 34.1%
CN1/C(=C\C=C2\N=C(c3ccc(F)cc3)OC2=O)C(C)(C)c2ccccc21 36.5%
COc1ccc(S(=O)(=O)N2CCOCC2)cc1C(=O)Nc1nc2ccccc2s1 46.8%
COc1ccc2[nH]c(C(=O)Nc3ccccc3Cl)cc2c1 49.3%
COc1ccc(-c2nnc3ccc(SCc4ccccc4)nn23)cc1 25.6%
CCOC(=O)c1ccc(NC(=S)Nc2cc(C)cc(C)n2)cc1 25.7%
Cc1cc(Br)cn2c(Cc3ccccc3C(F)(F)F)c(-c3ccc(Cl)cc3)nc12 24.8%
Cc1sc2ncnc(N3CCC(C(=O)Nc4nc5ccc(Cl)cc5s4)CC3)c2c1C 42.2%
Cn1c(=O)n(C)c2cc(/C=N/NC(=O)c3cccc(Br)c3)ccc21 49.2%
COCc1cc(C)nc(SCC(=O)Nc2cccc(C)c2)c1C#N 20.6%
CCOc1ccc2cc(C#N)c(SCC(=O)OC)nc2c1 116%
COc1ccc(S(=O)(=O)N2CCN(c3ncnc4c(-c5ccccc5)nsc34)CC2)cc1 27.5%
O=C(CCn1c(SCC(=O)c2ccccc2)nc2ccccc2c1=O)NCc1ccc(F)cc1 26.1%
COCCCNc1nc2c(-c3cccc(C)c3)nnn2c2ccc(Cl)cc12 52.9%
COc1ccc(-c2nnc(SCC(=O)c3ccc4c(c3)OCCO4)o2)cc1 39.7%
CCOc1cccc(C(=O)Nc2nnc(-c3cccs3)s2)c1 23.2%
CCCNC(=O)Nc1ccc2c(c1)C(=O)N(C)[C@H]1CC[C@H](CC(=O)NCC3CCCCC3)O[C@@H]1CO2 119%
O=C(Nc1nnc(-c2ccccc2F)s1)c1ccccc1F 23.9%
CCOc1ccc(-c2nnc3ccc(SC)nn23)cc1 48.8%
c1ccc2c(-c3nn4nnnc4c4ccccc34)cccc2c1 28.7%
